Measured values from PubChem BioAssay AID1159580 (chemical genetic matrix, 2015).
In all, about 5,500 compounds went through this assay and about 2,000 (36%) were called active. Roughly 18% stayed inconclusive and do not appear here. Cut-off read from the data, not from the text of the source: active = normalized growth mostly below about 0.91 (no sharp cut-off); inconclusive = no clear call, values can overlap the other calls; inactive = mostly above about 0.92. The list shows a part of the results.

Assay: chemical genetic growth profiling, strain panel (AID 1159580);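 note: tested at 20 µM; growth read once vehicle control cultures reached saturation at 30 °C; 1 = growth at the plate median or of vehicle wells; lower values mean less growth of the strain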
Details: growth OD

Measured: normalized growth

O=C(O)CCC(=O)c1ccc(-c2ccccc2)cc1
active: S. cerevisiae deletion strains, locus YKL009W, strain mrt4, hits give low values 0.799 | S. cerevisiae deletion strains, locus YLR262C, strain YPT6 (second series), hits give low values 0.765 | S. cerevisiae deletion strains, locus YNL183C, strain NPR1, hits give low values 0.724 | S. cerevisiae deletion strains, locus YNL271C, strain bni1, hits give low values 0.909 | S. cerevisiae deletion strains, locus YNL298W, strain CLA4, hits give low values 0.826 | S. cerevisiae deletion strains, locus YOR231W, strain MKK1, hits give low values 0.724 | S. cerevisiae deletion strains, locus YPL256C, strain CLN2, hits give low values 0.78
inactive: S. cerevisiae deletion strains, locus YKL068W, hits give low values 1 | S. cerevisiae deletion strains, locus YKL085W, strain MDH1 (second series), hits give low values 0.939 | S. cerevisiae deletion strains, locus YKL085W, strain MDH1, hits give low values 0.939 | S. cerevisiae deletion strains, locus YKL160W, strain elf1, hits give low values 0.961 | S. cerevisiae deletion strains, locus YKL190W, strain CNB1, hits give low values 0.996 | S. cerevisiae deletion strains, locus YKR001C, strain vps1, hits give low values 0.92 | S. cerevisiae deletion strains, locus YKR026C, strain gcn3, hits give low values 0.944 | S. cerevisiae deletion strains, locus YKR091W, strain srl3, hits give low values 0.979 | S. cerevisiae deletion strains, locus YLL001W, strain dnm1, hits give low values 0.947 | S. cerevisiae deletion strains, locus YLL026W, hits give low values 0.989 | S. cerevisiae deletion strains, locus YLL041C, strain sdh2, hits give low values 0.979 | S. cerevisiae deletion strains, locus YLR027C, strain aat2, hits give low values 0.978 | S. cerevisiae deletion strains, locus YLR039C, strain RIC1, hits give low values 0.855 | S. cerevisiae deletion strains, locus YLR058C, strain SHM2, hits give low values 0.978 | S. cerevisiae deletion strains, locus YLR102C, strain apc9, hits give low values 0.981 | S. cerevisiae deletion strains, locus YLR113W, strain HOG1, hits give low values 0.865 | S. cerevisiae deletion strains, locus YLR221C, strain rsa3, hits give low values 0.997 | S. cerevisiae deletion strains, locus YLR258W, strain gsy2, hits give low values 1 | S. cerevisiae deletion strains, locus YLR262C, strain YPT6, hits give low values 0.821 | S. cerevisiae deletion strains, locus YLR268W, strain sec22, hits give low values 0.894 | S. cerevisiae deletion strains, locus YLR320W, strain mms22, hits give low values 1.01 | S. cerevisiae deletion strains, locus YLR330W, strain CHS5, hits give low values 0.994 | S. cerevisiae deletion strains, locus YLR342W, strain FKS1 (second series), hits give low values 0.986 | S. cerevisiae deletion strains, locus YLR342W, strain FKS1, hits give low values 0.934 | S. cerevisiae deletion strains, locus YLR357W, strain rsc2, hits give low values 0.903 | S. cerevisiae deletion strains, locus YLR370C, strain arc18, hits give low values 0.984 | S. cerevisiae deletion strains, locus YLR371W, strain rom2, hits give low values 0.962 | S. cerevisiae deletion strains, locus YLR384C, strain iki3, hits give low values 0.964 | S. cerevisiae deletion strains, locus YLR418C, strain cdc73, hits give low values 0.902 | S. cerevisiae deletion strains, locus YML016C, strain PPZ1, hits give low values 0.988 | S. cerevisiae deletion strains, locus YML032C, strain rad52, hits give low values 0.938 | S. cerevisiae deletion strains, locus YML120C, strain ndi1, hits give low values 0.971 | S. cerevisiae deletion strains, locus YML124C, strain tub3, hits give low values 0.981 | S. cerevisiae deletion strains, locus YMR058W, strain fet3, hits give low values 0.978 | S. cerevisiae deletion strains, locus YMR078C, strain ctf18, hits give low values 0.963 | S. cerevisiae deletion strains, locus YMR125W, strain sto1, hits give low values 0.979 | S. cerevisiae deletion strains, locus YMR129W, hits give low values 0.987 | S. cerevisiae deletion strains, locus YMR205C, strain PFK2, hits give low values 0.974 | S. cerevisiae deletion strains, locus YMR223W, strain ubp8, hits give low values 0.974 | S. cerevisiae deletion strains, locus YMR231W, strain pep5, hits give low values 0.972 | S. cerevisiae deletion strains, locus YMR263W, strain SAP30, hits give low values 0.972 | S. cerevisiae deletion strains, locus YMR307W, strain GAS1, hits give low values 0.939 | S. cerevisiae deletion strains, locus YNL067W, strain RPL9B, hits give low values 0.957 | S. cerevisiae deletion strains, locus YNL071W, strain lat1, hits give low values 0.951 | S. cerevisiae deletion strains, locus YNL128W, strain TEP1, hits give low values 0.982 | S. cerevisiae deletion strains, locus YNL153C, strain GIM3, hits give low values 0.985 | S. cerevisiae deletion strains, locus YNL209W, strain ssb2, hits give low values 0.993 | S. cerevisiae deletion strains, locus YNL233W, strain BNI4, hits give low values 0.97 | S. cerevisiae deletion strains, locus YNL248C, strain rpa49, hits give low values 0.993 | S. cerevisiae deletion strains, locus YNL250W, strain rad50, hits give low values 0.977 | S. cerevisiae deletion strains, locus YNL307C, strain MCK1, hits give low values 0.963 | S. cerevisiae deletion strains, locus YNL322C, strain KRE1 (second series), hits give low values 0.97 | S. cerevisiae deletion strains, locus YNL322C, strain KRE1, hits give low values 0.998 | S. cerevisiae deletion strains, locus YNR049C, strain mso1, hits give low values 0.987 | S. cerevisiae deletion strains, locus YNR052C, strain pop2, hits give low values 0.972 | S. cerevisiae deletion strains, locus YOL006C, strain TOP1, hits give low values 0.889 | S. cerevisiae deletion strains, locus YOL012C, strain htz1 0.779 | S. cerevisiae deletion strains, locus YOL147C, strain pex11, hits give low values 0.98 | S. cerevisiae deletion strains, locus YOR001W, strain rrp6, hits give low values 0.955 | S. cerevisiae deletion strains, locus YOR061W, strain CKA2, hits give low values 0.956 | S. cerevisiae deletion strains, locus YOR069W, strain VPS5, hits give low values 0.987 | S. cerevisiae deletion strains, locus YOR070C, strain gyp1, hits give low values 0.988 | S. cerevisiae deletion strains, locus YOR080W, strain dia2, hits give low values 0.979 | S. cerevisiae deletion strains, locus YOR083W, strain WHI5, hits give low values 0.953 | S. cerevisiae deletion strains, locus YOR106W, strain vam3, hits give low values 0.935 | S. cerevisiae deletion strains, locus YOR136W, strain idh2, hits give low values 0.968 | S. cerevisiae deletion strains, locus YOR144C, strain elg1, hits give low values 0.972 | S. cerevisiae deletion strains, locus YOR184W, strain ser1, hits give low values 0.905 | S. cerevisiae deletion strains, locus YOR265W, strain rbl2, hits give low values 0.996 | S. cerevisiae deletion strains, locus YOR270C, strain vph1, hits give low values 0.95 | S. cerevisiae deletion strains, locus YOR290C, strain snf2, hits give low values 0.978 | S. cerevisiae deletion strains, locus YOR316C, strain cot1, hits give low values 0.984 | S. cerevisiae deletion strains, locus YPL051W, strain arl3, hits give low values 0.958 | S. cerevisiae deletion strains, locus YPL055C, strain LGE1, hits give low values 0.973 | S. cerevisiae deletion strains, locus YPL078C, strain atp4, hits give low values 0.941 | S. cerevisiae deletion strains, locus YPL106C, strain sse1, hits give low values 1.06 | S. cerevisiae deletion strains, locus YPL240C, strain hsp82, hits give low values 0.999 | S. cerevisiae deletion strains, locus YPL241C, strain CIN2, hits give low values 0.996 | S. cerevisiae deletion strains, locus YPR119W, strain clb2, hits give low values 0.972 | S. cerevisiae deletion strains, locus YPR141C, strain kar3, hits give low values 1.01 | S. cerevisiae deletion strains, locus YPR163C, strain tif3, hits give low values 0.967 | S. cerevisiae deletion strains, locus YPR167C, strain met16, hits give low values 0.967 | S. cerevisiae deletion strains, strain wtn01, hits give low values 0.932 | S. cerevisiae strains, strain wild type, hits give low values 0.99
